# Shown are actives, neighbours in structure and some others; about 0.97% of the full set was active somewhere.
# FadD28 FP inh: blocks FadD28 binding to the bisubstrate probe; inhibition, % at 12.5 µM; fluorescence polarization; 360,000 compounds, 0.22% hits; in the data active = inhibition above about 8.5%, passing the limit was not always enough; inconclusive = no clear call, values can overlap the other calls
# Rv3671c inh: Rv3671c (M. tuberculosis) protease inhibition. P9WHR9. inhibition, % at 5.96 µM. 320,000 compounds, 0.048% hits; in the data active = inhibition above about 38%;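 also: extracellular domain of Rv3671c used as enzyme; 0% = enzyme with DMSO and 100% = no enzyme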
# Mtb UGM inh: blocks M. tuberculosis UGM enzyme. P9WIQ1. 320,000 compounds, 0.06% hits. AID 504406. inhibition, % at 10 µM. purified UGM, fluorescence polarization probe displacement; in the data active = inhibition above about 10%, passing the limit was not always enough; inconclusive = no clear call, values can overlap the other calls
# RecA splice inh: blocks M. tuberculosis RecA intein splicing; inhibition, % (concentration not given with the values); 290,000 compounds, 0.75% hits; cell-free RecA intein splicing, fluorescence; P9WHJ3; in the data active = inhibition above about 30%; inconclusive = no clear call, values can overlap the other calls;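 also: 0% = vehicle wells and 100% = reference inhibitor control wells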
# TcdB inh: blocks C. difficile toxin B glycohydrolase activity; P18177; TcdB glycohydrolase enzymatic assay, plate reader; inhibition, % at 9.99 µM; 350,000 compounds, 0.24% hits; in the data active = inhibition above about 10%
# BioA inh-1: BioA (M. tuberculosis) enzyme inhibition; purified M. tuberculosis BioA enzyme, plate reader; 360,000 compounds, 0.096% hits; AID 602481; inhibition, % at 9.99 µM; in the data active = inhibition above about 40%; inconclusive = no clear call, values can overlap the other calls
# BioA inh-2: Mtb BioA enzyme inhibition | shares compounds with BioA inh-1 | purified BioA enzyme, plate reader, dose response | max activity, % | 310 tested, under 10 active;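 also: top concentration of the dilution series was 10 µM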
# HepG2 cytotox: cytotoxicity in HepG2 cells. plate reader. max activity, %. AID 651898. shares compounds with BioA inh-1. 310 tested, under 10 active
# 3T3 cytotox 5: NIH3T3 viability loss; shares compounds with BioA inh-1; NIH3T3 cytotoxicity, plate reader; activity change, negative = cytotoxicity, % at 26 µM; 310 tested, under 10 active
# An asterisk follows results filed as active; i = inactive; ? = inconclusive; . = no result given; [ ] = remark or other dose. Unless noted, no rule for the calls is given here.
SMILES,FadD28 FP inh,Rv3671c inh,Mtb UGM inh,RecA splice inh,TcdB inh,BioA inh-1,BioA inh-2,HepG2 cytotox,3T3 cytotox 5
O=C(Nc1cccnc1)c1ccc(N2CCOCC2)c([N+](=O)[O-])c1,-0.2,.,-1.9,0.0,-2.1,49.2*,-3.3,24.0,6.8
Fc1ccc(-c2ccc3c(c2)C2CC3CCN2)cc1 (stereo unspecified),-1.6,.,.,.,1.3,66.3*,-4.8,15.5,-2.1
O=C(Nc1ccccc1)N1CCN(Cc2ccc3c(c2)OCO3)CC1,0.8,-0.6,-1.8,-1.1,1.2,76.1*,7.1,?,?
O=C(CSc1nc2ccccc2c(=O)n1-c1ccccc1)N1CCN(CCO)CC1,-3.1,-0.5,0.9,3.1,.,50.0*,-5.3,?,0.4
Cc1ccc(Cn2c(C(C)Nc3nc(-c4ccc(Cl)c([N+](=O)[O-])c4)cs3)nc3cc(C(F)(F)F)ccc32)cc1 (stereo unspecified),-3.9,-10.5,3.6,-0.7,0.9,-1.6,.,.,.
C/C=C/c1ccc2c(c1)O[C@@H](CN(C)C(=O)c1ccc3c(c1)OCO3)[C@@H](C)CN([C@@H](C)CO)S2(=O)=O,.,.,.,.,-1.8,46.3*,8.3,i,-6.4
COc1cccc(-c2ccc3c(c2)[C@@H]2[C@@H](CCN2S(=O)(=O)c2cccc(OC)c2)[C@@H](CO)N3)c1,.,.,.,.,0.5,0.6,.,.,.
S=C(NCCN1CCOCC1)N/N=C/c1cccs1,-2.9,-7.4,3.1,-0.6,1.0,.,.,.,.
Cc1cc(C(=O)CSc2nncs2)c(C)n1-c1ccc2c(c1)OCO2,-0.5,-11.2,0.4,1.8,.,49.3*,-9.8,9.5,-5.8
O=C(Nc1ccc(F)cc1)NC1CCN(Cc2nnnn2Cc2ccco2)CC1,-3.6,-2.6,2.9,3.4,.,74.4*,5.7,?,0.2
COc1cc(/C=C2\S/C(=N/S(=O)(=O)Cc3ccccc3)NC2=O)c([N+](=O)[O-])cc1OC,3.3,-0.9,-3.1,-22.0,-2.2,0.0,.,.,.
Cc1c(NC(=O)c2cc3ccccc3o2)cccc1-n1cnnn1,-3.4,.,.,.,1.0,46.4*,-5.4,-20.2,3.4
C[C@H]1CN([C@@H](C)CO)C(=O)c2cc(NC(=O)CCN3CCOCC3)ccc2O[C@@H]1CN(C)CC1CCCCC1,.,.,.,.,-0.5,-1.6,.,.,.
COc1ccc(CCNC(=O)c2cnc3n(c2=O)CCS3)cc1OC,-1.3,4.3,-2.1,0.0,.,47.7*,-3.2,16.2,3.4
CCOC(=O)/C(C#N)=C1/SC(CC)C(=O)N1c1ccc(Br)cc1 (stereo unspecified),-1.0,3.7,-0.2,4.5,.,8.8,.,.,.
Cc1oc2cc(O)ccc2c(=O)c1-c1ccccc1,-1.2,1.1,-1.0,-0.1,2.4,.,.,.,.
O=C(Nc1cccnc1)c1ccc(N2CCCC2)c([N+](=O)[O-])c1,-3.5,4.0,0.4,2.6,-0.6,72.1*,-7.1,-11.5,0.9
C[C@H](CO)N1C[C@H](C)[C@@H](CN(C)Cc2ccc3c(c2)OCO3)Oc2ccc(NC(=O)Cn3cnnn3)cc2CC1=O,.,.,.,.,-0.6,48.4*,9.7,i,-9.2[23.5 µM]
C[C@@H](C(=O)N1CCN(Cc2ccc3c(c2)OCO3)CC1)n1nnc2ccccc2c1=O,-0.9,4.3,-0.3,-2.9,0.9,70.1*,-9.0,-10.1,-2.3
O=C(NCc1cccnc1)c1ccc(N2CCOCC2)c([N+](=O)[O-])c1,-2.3,2.7,-3.5,-0.3,-5.5,.,.,.,.
CC(C)N1C(=O)/C(=C/C=C/c2ccco2)C(=O)N(Cc2ccco2)C1=O,-0.8,-31.2,-2.2,2.3,.,-3.1,.,.,.
O=C(C[C@@H]1C[C@@H]2c3cc(NC(=O)c4cccnc4)ccc3O[C@@H]2[C@@H](CO)O1)NCCc1ccccc1,.,.,.,.,-0.1,41.0*,-3.9,i,-5.5[23.5 µM]
COC(=O)[C@@H]1[C@@H](CO)[C@@H]2Cn3c(ccc(-c4ccccc4)c3=O)[C@@H]2N1Cc1cccc(F)c1,.,.,.,.,0.5,41.7*,4.5,i,-7.2
CCC(C)C1C(C#N)=C(N)Oc2n[nH]c(C)c21 (stereo unspecified),-1.1,2.5,-0.7,0.7,0.3,0.3,.,.,.
